EWS-Fli inh = inhibitors of EWS/Fli oncoprotein transcriptional activity; A673 NR0B1-luciferase reporter, viability-normalised; inhibition, % at 12.6 µM; 0.67% of 350,000 active; AID 651661;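 active = mean inhibition of at least 50% after viability correction, with every replicate also passing that limit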;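 also: firefly luciferase signal divided by Alamar Blue viability fluorescence both relative to DMSO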
PAX8 reporter = PAX8 transcriptional activity inhibition | RMG-I TPO-luciferase reporter, SteadyGlo, 24 h | inhibition, % at 12.6 µM | 1.2% of 360,000 active | AID 652154;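 active = mean replicate inhibition at least 60% with every replicate also reaching 60%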;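 also: luciferase light reporting Pax8 driven TPO promoter activity; plate controls were median of neutral control wells for no effect and mitoxantrone controls for full effect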
CFTR F508del cor = correctors of CFTR F508del function in bronchial epithelial cells; CFBE cells, YFP halide quenching; stimulated with forskolin plus potentiator P3; % fluorescence drop versus neutral controls; activity (quench increase), % at 7.58 µM; 0.36% of 350,000 active; AID 720511;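 active = mean added fluorescence quench of at least 8% versus neutral control, with both replicates also reaching 8%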;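 also: cells transiently co-express mutant CFTR-F508del with the halide-sensitive YFP; corrector assay measuring rescue of mutant channel to the surface after 24 h compound exposure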
Env fusion inh = blocks HIV Env-driven cell-cell fusion; inhibition, % at 12.3 µM; 1.1% of 360,000 active; HeLa-JRFL Env/CEM21 cell fusion, luciferase;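 active = mean replicate inhibition score of at least 50 and every replicate individually at or above 50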;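 also: 0% = plate neutral controls and 100% = maraviroc near 300 nM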
FXN GAA850 act = increases GAA850 frataxin promoter reporter activity | HEK293 lucGAA850 FXN promoter luciferase reporter, 24 h; percent of 10 µM SAHA response | activation, % at 6 µM | 0.56% of 360,000 active | AID 540364;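 active = activation above the average of all compounds screened plus 3 SD, cutoff fixed separately per campaign, cut at about 7.5% in these data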;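 also: 0% = DMSO wells and 100% = 10 µM SAHA wells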
Active calls of the source: *; ? = inconclusive; · = no result shown; [ ] = dose if it differs, or a comment. Sampled rows, rich in hits. Any-hit rate of the full collection: about 2.5%.

SMILES	EWS-Fli inh	PAX8 reporter	CFTR F508del cor	Env fusion inh	FXN GAA850 act
CCN1CCN(Cc2ccc(NC(=O)c3ccc(C)c(NC(=O)c4cc(-c5ccc(Br)cc5)n[nH]4)c3)cc2C(F)(F)F)CC1	54.1*	-1.9	0.1	44.1	-0.3
Cc1cc(C)cc(C(=O)NCC(=O)OCc2cc([N+](=O)[O-])cc3c2OCOC3)c1	-12.2	12.3	12.7*	19.9	-0.8
CCOc1ccccc1C(=O)NCC(=O)NNC(=O)CN(C)S(=O)(=O)c1ccc(Cl)cc1	10.5	4.0	-2.3	69.5*	-3.3
CNC[C@@H]1Oc2c(NS(=O)(=O)c3ccc(F)cc3)cccc2C(=O)N([C@@H](C)CO)C[C@H]1C	-0.4	-9.9	1.1	-14.9[16.7 µM]	·
C[C@@H]1CCCCO[C@@H](CN(C)C(=O)Nc2ccc(C(F)(F)F)cc2)[C@H](C)CN([C@@H](C)CO)C(=O)c2cc(NS(=O)(=O)c3ccc(F)cc3)ccc2O1	4.0	50.6	0.8	-39.3[16.7 µM]	·
O=C(COc1ccccc1-c1ccccc1)N/N=C/c1ccncc1	2.6	3.1	-0.3	-22.6	-0.1
CCOC(=O)c1ccc(N/C=C\C(=O)c2cccc(OC)c2)cc1	·	-126.4	·	-52.9	4.5
C[C@H]1CN([C@@H](C)CO)S(=O)(=O)c2ccc(C#Cc3ccc(F)cc3)cc2O[C@H]1CN(C)C(=O)NC1CCCC1	23.4	·	8.6*	34.7[16.7 µM]	·
N#C[C@@H]1[C@@H](c2ccc(-c3ccccc3F)cc2)[C@@H](CO)N1C(=O)C1CCC1	-1.5	81.5*	4.6	-3.5[16.7 µM]	·
COc1cc(OC)c(/C=N/NC(N)=S)cc1Br	-23.4	-19.2	·	-103.8	3.0
O=C(c1ccc2c(c1)OCO2)N1CC(=O)N2[C@H](CO)[C@@H](c3ccc(C#Cc4ccccc4)cc3)[C@@H]2C1	8.1	·	3.7	·	·
O=C(CCN1C(=O)/C(=C/c2ccccc2Cl)SC1=S)N1CCCC1	-2.5	82.7*	-0.6	3.4	-9.0
CCOC(=O)c1sc(=S)n(Cc2ccccc2)c1C	-0.8	1.3	-2.4	-6.2	0.5
CCOc1cc(-c2cc(-c3ccc(C)cc3)nc(N)c2C#N)ccc1O	·	38.8	·	-46.9	-1.1
C[C@H](CO)N1C[C@H](C)[C@H](CN(C)S(=O)(=O)c2ccc(Cl)cc2)Oc2c(NS(=O)(=O)c3cn(C)cn3)cccc2C1=O	-2.4	-3.6	-0.3	14.6[16.7 µM]	·
CCCNC(=O)[C@H]1[C@H](CO)[C@H]2Cn3c(cccc3=O)[C@@H]1N2C(=O)Nc1cc(F)ccc1F	2.2	·	0.0	·	·
C[C@H](CO)N1C[C@H](C)[C@@H](CN(C)C(=O)Nc2ccc(C(F)(F)F)cc2)OCCCC[C@H](C)Oc2ccc(NS(=O)(=O)c3ccc(F)cc3)cc2C1=O	-2.7	?	1.3	69.8*[16.7 µM]	·
Fc1ccc(Cn2nnnc2C(c2ccc(Cl)cc2)N2CCSCC2)cc1 (centres undefined)	·	9.3	·	52.3*	0.5
O=C(c1cccc(F)c1)N1CC(=O)N2[C@H](C1)[C@H](c1ccc(-c3ccccc3F)cc1)[C@@H]2CO	0.1	17.2	-2.2	·	·
COc1ccc(S(=O)(=O)Nc2ccc3c(c2)C(=O)N([C@@H](C)CO)C[C@H](C)[C@@H](CN(C)C(=O)Nc2ccc(C(F)(F)F)cc2)OCCCC[C@@H](C)O3)cc1	5.3	84.0*	3.9	9.5[16.7 µM]	·
COc1ccc(C(=O)Nc2nc3ccccc3s2)cc1	61.1*	-16.7	2.7	-273.4	-2.9
Cc1ccc(S(=O)(=O)NCC(=O)OCC(=O)NCc2ccc3c(c2)OCO3)cc1	6.2	6.6	-1.8	68.5*	-1.1
COCC(=O)Nc1ccc2c(c1)[C@@H]1C[C@H](CC(=O)NCc3ccccc3F)O[C@@H](CO)[C@@H]1O2	-3.0	6.5	0.2	3.8[16.7 µM]	·
CC(=NNc1nc2ccccc2o1)c1ncccn1	-1.0	74.1*	-11.7	-198.5	-14.9
C[C@@H]1CN([C@H](C)CO)C(=O)c2cc(-c3ccncc3)cnc2O[C@@H]1CN(C)C(=O)C1CCC1	-9.9	·	-1.9	-9.8[16.7 µM]	·
SMILES	EWS-Fli inh	PAX8 reporter	CFTR F508del cor	Env fusion inh	FXN GAA850 act
COc1ccc(NC(=O)CCS(=O)(=O)c2ccccc2Cl)cc1S(=O)(=O)Nc1ccc(Cl)cc1	57.4*	30.8	5.6	4.6	-4.6
CCCCCN(C(=O)CCc1cn(CCCCC)c2ccccc12)c1ccc(N(C)c2ccccn2)cc1	-0.2	1.9	-0.9	22.9	·
C[C@@H](N)C(=O)N[C@H]1CCC2C3CC=C4C[C@@H](O)CC[C@]4(C)C3CC[C@@]21C (some centres undefined)	13.4	2.4	0.7	·	1.4
COc1ccc(CCNC(=O)c2cc(C(C)C)on2)cc1OC	-6.8	-35.1	1.2	-51.6	1.0
O=C(Cc1c(Cl)cccc1Cl)Nc1ccncc1	·	-35.2	-1.1	23.9	-0.4
COc1ccc(CCNC(=O)c2cc(-c3cccs3)on2)cc1OC	-62.1	·	-4.7	·	16.3*
O=C(CSc1nc2ccccc2c(=O)n1-c1ccccc1)NCc1ccc2c(c1)OCO2	·	·	·	80.2*	0.1
COc1ccc(C2=Nn3c(nnc3-c3ccccc3OC)SC2)cc1OC1CCOC1 (centres undefined)	36.0	68.3*	9.7*	-242.1	-2.2
O=C(CSc1nc2ccc([N+](=O)[O-])cc2[nH]1)NC1CCCCCC1	·	8.7	·	116.0*	6.8
NC(c1csc(NC(=O)Nc2cccc(Cl)c2)n1)c1ccccc1Cl (centres undefined)	0.5	-16.5	2.0	75.6*	0.3
CCC(C)(C)C(=O)O[C@H]1C[C@@H](C)C=C2C=C[C@H](C)[C@H](CC[C@@H]3C[C@@H](O)CC(=O)O3)[C@H]21	41.4	10.5	-1.6	67.4*	2.5
CCCC#Cc1ccc([C@H]2[C@@H](CO)N3C(=O)CN(S(=O)(=O)c4ccccc4C)C[C@H]23)cc1	2.2	·	-0.7	·	·
Cc1cc(C(=O)Nc2cccc3c2O[C@@H](CN(C)Cc2ccc(-c4ccccc4)cc2)[C@H](C)CN([C@H](C)CO)C3=O)n(C)n1	-13.7	69.8*	-3.1	·	·
Cc1ccccc1SCC(=O)OCC(=O)Nc1sccc1C(N)=O	2.9	-24.8	·	13.2	1.9
NS(=O)(=O)c1ccc(CCNc2nn3c(-c4cccc(OC(F)(F)F)c4)cnc3s2)cc1	1.7	?	13.7*	20.4	-3.9
COC(=O)[C@]12C[C@H](CC(=O)NCC34CC5CC(CC(C5)C3)C4)C(=O)N(CCC3=CCCCC3)C1=C[C@H](C(C)(C)C)O[C@@H]2C	8.4	-9.5	-1.5	53.2	·
COc1ccc(S(=O)(=O)Nc2ccc3c(c2)CC(=O)N([C@H](C)CO)C[C@H](C)[C@@H](CN(C)Cc2ccc(-c4ccccc4)cc2)O3)cc1	-3.2	75.6*	0.4	-13.0[16.7 µM]	·
CC(=O)Nc1ccc(Nc2nc(-c3sc(C)nc3C)cs2)cc1	2.1	-17.1	0.3	-7.5	2.9

Source: PubChem BioAssay
